Source: PubChem (National Center for Advancing Translational Sciences (NCATS))
JMJD2A Tudor – qHTS Assay for Inhibitors of JMJD2A-Tudor Domain. AlphaScreen JMJD2A-Tudor / H3K4me3 peptide binding. Potency, µM (titrated, usually from 114 µM), inactives show at the top dose activity change, negative = inhibition, usual class: inhibitors. 390,000 compounds, 4.4% hits. Lysine-specific demethylase 4A (Homo sapiens), O75164; note: potency is the fitted concentration of half-maximal effect; % is set by controls: 0 for no effect and ±100 for the full control effect; nearly all actives have a fitted effect of over 50% in size
G9a block – qHTS Assay for Inhibitors of Histone Lysine Methyltransferase G9a; Potency, µM (highest dose often 102 µM), for the others: top-dose activity, negative = inhibition, usual class: inhibitors; G9a H3K9 monomethylation, AlphaScreen, 2 h; 350,000 compounds, 8.8% hits; note: potency is the fitted concentration of half-maximal effect; % is set by controls: 0 for no effect and ±100 for the full control effect; nearly all actives have a fitted effect of over 75% in size
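Enzyme 20 nM + cpd, 15 min RT; add b-H3K9 pep 500 nM / SAM 20 uM; 2 h RT; anti-H3K9me1 Ab 0.5 ug/mL + SA donor / anti-rabbit acceptor beads 20 ug/mL each, 10 min; AlphaScreen read.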
HP1b binding inh – HTS for Inhibitors of HP1-beta Chromodomain Interactions with Methylated Histone Tails. 390,000 compounds, 0.56% hits. Potency, µM (series often up to 114 µM), for the others: top-dose activity change, negative = inhibition, most hits filed as inhibitors. Chromobox protein homolog 1 (Homo sapiens), P83916. AlphaScreen HP1-beta / biotin-H3K9me3 peptide binding; note: potency is the fitted concentration of half-maximal effect; nearly all actives have a fitted effect of over 70% in size
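AlphaScreen: HP1-beta (50 nM) preformed 30 min with biotin-H3(1-18)K9me3 peptide (50 nM) in PBS pH 7.4, 0.01% Tween-20. Compound added for 30 min at RT, then streptavidin donor/nickel chelate acceptor beads (10 ug/mL) for 30 min.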
L3MBTL1 block – qHTS Assay for the Inhibitors of L3MBTL1; Potency, µM (highest dose often 57.1 µM), for the others: top-dose activity, negative = inhibition, hits mostly inhibitors; AlphaScreen L3MBTL1–H3K9me1 peptide binding; 230,000 compounds, 0.66% hits; Lethal(3)malignant brain tumor-like protein 1 (Homo sapiens), Q9Y468; note: potency is the fitted concentration of half-maximal effect; % is set by controls: 0 for no effect and ±100 for the full control effect; nearly all actives have a fitted effect of over 60% in size
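Read-out is AlphaScreen signal from streptavidin donor and nickel chelate acceptor beads (10 ug/mL final each) bridging L3MBTL1 (50 nM) and biotinylated K9-monomethylated H3(1-15) peptide (75 nM), after 30 min compound exposure at room temperature.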
PI5P4K alpha inh – qHTS for Inhibitors of phosphatidylinositol 5-phosphate 4-kinase (PI5P4K) | PI5P4Kalpha enzyme, ADP-Glo luminescence, 60 min; hits give low values | 330,000 compounds, 1.2% hits | AID 652105, 2013 | max response, %; active = max response of -50% or lower; inconclusive = between -30% and -50%; inactive = -30% or higher; note: value at the top dose of about 77 µM; % is set by controls: 0 for no effect and ±100 for the full control effect
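ADP-Glo luminescence end-point read after a 60 min room-temperature kinase reaction of PI5P4Kalpha plus substrate, initiated with ATP at 5 microM final. Buffer: 0.038 M HEPES pH 7.4, EGTA, 0.1% CHAPS, 5% DMSO.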
BAZ2B block – qHTS Assay for Inhibitors of BAZ2B; Bromodomain adjacent to zinc finger domain protein 2B (Homo sapiens), Q9UIF8; AlphaScreen BAZ2B-H3K14Ac peptide displacement; Potency, µM (top dose mostly 114 µM), for the others: at the top dose activity change, negative = inhibition, hits mostly inhibitors; 360,000 compounds, 4.4% hits; AID 504333, 2011; note: potency is the fitted concentration of half-maximal effect; % is set by controls: 0 for no effect and ±100 for the full control effect; nearly all actives have a fitted effect of over 60% in size
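In this displacement format the biotinylated H3(5-23) peptide acetylated at Lys14 serves as ligand at 50 nM, with BAZ2B at 50 nM in PBS pH 7.4 containing 0.01% Tween-20. Donor and acceptor beads are 10 ug/mL final.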
An asterisk follows results filed as active; ? = inconclusive; / = no result shown; ! = a repeat was not active; [ ] = dose if it differs, or a comment. Sampled rows, rich in hits. Any-hit rate of the full collection: about 11%. Unless noted, calls come from the whole dose curve; as a rule, active = well fitted inhibition curve with a large enough effect; inconclusive = small, poorly fitted or top-dose-only effect; inactive = no such curve, though single readings can be large or run the other way.

SMILES	JMJD2A Tudor	G9a block	HP1b binding inh	L3MBTL1 block	PI5P4K alpha inh	BAZ2B block
COc1ccc(CCNCCN2CCOCC2)cc1	20µM*	3.5µM*	?	-4%	7	25µM*
CCN(C(=O)c1nn(-c2ccc(C)cc2)c(=O)c2c1c1ccccc1n2C)c1ccc(F)cc1	-18%	1.3µM*	9%	/	/	/
Cc1cc(C)cc(NC(=O)C2CCCN2S(=O)(=O)c2ccc3nc(-c4ccccc4)[nH]c3c2)c1 (stereo unspecified)	?	?	7%	/	/	79µM*
Cc1ccccc1NC(=O)CSc1ccc(-c2ccc(-n3cccn3)cc2)nn1	-15%	18%[59 µM]	3%	-2%	-2	1%
CS(=O)(=O)c1ccc(C(O)C(CO)NC(=O)C(Cl)Cl)cc1 (stereo unspecified)	/	-41%[2.33 µM]	/	/	/	/
CN(C)c1ccc(CNS(=O)(=O)c2ccc(-c3cc(C(F)(F)F)on3)s2)cc1	-20%	-20%[59 µM]	19%	/	/	-7%
CCOC(=O)c1ccc(N/C=C/C(=O)c2ccc(OC)c(OC)c2)cc1	-8%	/	31%	3%	/	5%
CCOC(=O)c1c(C)c(C(=O)NCCc2ccc(OC)cc2)c(C)n1C	-10%	-9%[59 µM]	14%	/	/	-6%
CC(=O)Nc1ccc(/C=C/c2nc(-c3ccccc3O)n(-c3ccccc3)n2)cc1	-12%	-1%[59 µM]	17%	/	/	1%
CC(=O)C(C(C)=O)c1c(Cl)c(O)c(O)c2c(C(=O)c3ccccc3)coc12	63µM*	?	?	-20%	-26	45µM*
COc1cc(NC(=O)c2noc3c2CCc2ccccc2-3)cc(OC)c1OC	-32%	-7%[59 µM]	51%	/	/	-17%
CC1CCN(S(=O)(=O)c2ccc3c(c2)c(=O)c(C(=O)NCc2ccc(Cl)cc2)cn3C)CC1	-11%	-35%[59 µM]	20%	/	/	/
C/C(=N\Nc1cc(N2CCOCC2)ncn1)c1ccccc1	-21%	/	8%	-3%	-24	8%
Cc1oc2c(Cl)c(Cl)c(O)c(CN(C)C)c2c1C(=O)c1ccc(Cl)cc1	?	?	-5%	-28%	-6	45µM*
Cc1ccc(/C=N/N2CCN(Cc3cccc4ccccc34)CC2)o1	50µM*	45µM*	?	/	-4	50µM*
